Drawing on PubChem BioAssay (Tox21), this text covers Potency and outcome for 12 compounds.

Values without a mark were called inactive. Results filed as inconclusive are left out. Activity calls are given as the source filed them. Unless noted, the call rests on the fitted dose curve; in most records, active means well fitted curve in the direction sought with a large enough effect in the repeat runs; inconclusive means weak or mixed curves; inactive means no such curve, though single readings can be large; an effect the other way counts as inactive or inconclusive.

Test [1] is described as follows: A CellTox Green Cytotoxicity Assay to monitor cytotoxicity in HepG2 cells - 24 hour (AID 1224878). Further: nearly all actives have a fitted effect of over 45% in size. The gist of the method:
(§1)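 HepG2 cells, 600/well, preincubated 5 h with CellTox Green dye, then exposed to Tox21 compounds in DMSO at 37 C for up to 40 h. Dead-cell DNA fluorescence read at the indicated time point.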

A short description of test [2]: A CellTox Green Cytotoxicity Assay to monitor cytotoxicity in HepG2 cells - 40 hour (AID 1224879). Further: nearly all actives have a fitted effect of over 40% in size. The gist of the method: as §1
Test [3] can be described thus: qHTS RealTime-Glo MT Cell Viability Assay in HEK293 cells - 0 hour (AID 1224880). Further: top concentration of the series differs between compounds; nearly all actives have a fitted effect of over 45% in size. The gist of the method: (§2)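 600 cells/well were plated with the nonlytic NanoLuc/prosubstrate reagent, pre-incubated 5 h, then given 23 nL of compound in DMSO. Incubation at 37 C for 40 h, with luminescence from viable-cell-reduced substrate read repeatedly from 0 h.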
Test [4] is described as follows: A CellTox Green Cytotoxicity Assay to monitor cytotoxicity in HEK293 cells - 32 hour (AID 1224881). Further: nearly all actives have a fitted effect of over 40% in size. The gist of the method: (§3)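 HEK293 cells, 600/well, were preincubated 5 hours and then exposed to compounds at 37 C for up to 40 hours. A cell-impermeant cyanine dye staining dead-cell DNA was read by fluorescence at 0, 8, 16, 24, 32 and 40 h time points.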
A short description of test [5]: A CellTox Green Cytotoxicity Assay to monitor cytotoxicity in HepG2 cells - 0 hour (AID 1224882). Further: nearly all actives have a fitted effect of over 35% in size. The gist of the method:
as §1

Test [6] is described as follows: A CellTox Green Cytotoxicity Assay to monitor cytotoxicity in HepG2 cells - 32 hour (AID 1224883). Further: nearly all actives have a fitted effect of over 50% in size. The gist of the method:
as §1

The nature of test [7]: A CellTox Green Cytotoxicity Assay to monitor cytotoxicity in HEK293 cells - 8 hour (AID 1224884). Further: nearly all actives have a fitted effect of over 35% in size. The gist of the method:
as §3

Test [8] is described as follows: qHTS RealTime-Glo MT Cell Viability Assay in HepG2 cells - 16 hour (AID 1224885). Further: nearly all actives have a fitted effect of over 50% in size. The gist of the method:
(§4)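 Cell number in HepG2 cultures estimated from NanoLuc luminescence generated by metabolic reduction of a prosubstrate by living cells. The homogeneous, nonlytic format allowed repeated reads at 0, 8, 16, 24, 32 and 40 h of compound exposure.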

Test [9] can be described thus: qHTS RealTime-Glo MT Cell Viability Assay in HEK293 cells - 24 hour (AID 1224886). Further: top concentration of the series differs between compounds; nearly all actives have a fitted effect of over 50% in size. The gist of the method: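 Homogeneous bioluminescent viability format in HEK293 cells (600 cells/well). Following 5 h at 37 C/5% CO2, 23 nL compound was pintooled; the signal was measured repeatedly during 40 h incubation.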
Test [10] is described as follows: qHTS RealTime-Glo MT Cell Viability Assay in HEK293 cells - 8 hour (AID 1224887). Further: top concentration of the series differs between compounds; nearly all actives have a fitted effect of over 50% in size. The gist of the method:
as §2
A general note: qHTS replaces the single test concentration by a dilution series.

The nature of test [11]: A CellTox Green Cytotoxicity Assay to monitor cytotoxicity in HEK293 cells - 16 hour (AID 1224888). Further: nearly all actives have a fitted effect of over 35% in size. The gist of the method: as §3
Test [12] is described as follows: qHTS RealTime-Glo MT Cell Viability Assay in HepG2 cells - 0 hour (AID 1224889). Further: nearly all actives have a fitted effect of over 50% in size. The gist of the method:
as §4

Test [13] in a line: A CellTox Green Cytotoxicity Assay to monitor cytotoxicity in HepG2 cells - 8 hour (AID 1224890). Further: nearly all actives have a fitted effect of over 45% in size. The gist of the method:
as §1

Test [14] can be described thus: qHTS assay to identify small molecule antagonists of the estrogen receptor alpha (ER-alpha) signaling pathway using the BG1 cell line in the presence of 0.1 nM 17-beta-estradiol - cell viability counter screen (AID 1259241). Further: nearly all actives have a fitted effect of over 40% in size. The gist of the method:
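CellTiter-Fluor read (30 min, 37C) on ER-alpha/ERE-luc VM7Luc4E2 cells; 22 hr compound treatment; agonist 0.1 nM E2 final; same-well multiplex.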

A short description of test [15]: qHTS assay to identify small molecule antagonists of the androgen receptor (AR) signaling pathway using the MDA cell line in the presence of 0.5 nM R1881 - cell viability counter screen (AID 1259242). Further: nearly all actives have a fitted effect of over 45% in size. The gist of the method: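 MDA-kb2 cells (MMTV-luciferase, AR/GR responsive) were treated with compounds plus 0.5 nM R1881 (final) for 16 hr at 37C, 0% CO2. Viability was then read in the same wells as live-cell protease fluorescence (CellTiter-Fluor, 30 min).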

The target in test [16] is Estrogen receptor (Homo sapiens) (UniProt P03372). In words: qHTS assay to identify small molecule antagonists of the estrogen receptor alpha (ER-alpha) signaling pathway using the BG1 cell line in the presence of 0.1 nM 17-beta-estradiol (AID 1259244). Further: nearly all actives have a fitted effect of over 50% in size. The gist of the method: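 VM7Luc4E2 cells (endogenous full-length ER-alpha, 4×ERE-luciferase), kept 5 days in phenol red-free, charcoal-stripped FBS medium; 4,000 cells/well. Compounds added with 0.1 nM (final) 17beta-estradiol, 22 hr at 37C; luminescence read with ONE-Glo after 30 min.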
Estrogen receptor (Homo sapiens), sequence (P03372 whole entry, looked up): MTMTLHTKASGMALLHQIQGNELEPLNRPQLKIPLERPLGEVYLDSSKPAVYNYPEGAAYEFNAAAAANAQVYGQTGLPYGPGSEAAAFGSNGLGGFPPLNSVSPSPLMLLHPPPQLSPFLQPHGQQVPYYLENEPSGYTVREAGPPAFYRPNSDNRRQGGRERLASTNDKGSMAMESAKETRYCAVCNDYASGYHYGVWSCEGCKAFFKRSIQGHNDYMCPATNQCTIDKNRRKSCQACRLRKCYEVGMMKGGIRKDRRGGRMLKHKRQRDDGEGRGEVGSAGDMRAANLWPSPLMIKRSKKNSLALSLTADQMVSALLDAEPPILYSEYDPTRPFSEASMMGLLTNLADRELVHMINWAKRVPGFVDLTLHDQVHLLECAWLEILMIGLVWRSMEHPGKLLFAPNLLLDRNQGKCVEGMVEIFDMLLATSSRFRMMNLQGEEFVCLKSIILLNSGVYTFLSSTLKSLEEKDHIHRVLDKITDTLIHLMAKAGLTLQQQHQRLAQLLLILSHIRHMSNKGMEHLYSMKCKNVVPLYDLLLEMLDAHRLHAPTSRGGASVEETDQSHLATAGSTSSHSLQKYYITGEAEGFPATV

A short description of test [17]: qHTS assay to identify small molecule phospholipidosis (PLD) inducers (AID 1259344; active means well fitted curve in the direction sought with a large enough effect; an effect the other way counts as inactive or inconclusive). The gist of the method: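 HepG2 cells grown on collagen I take up LipidTOX Red while exposed to compound for 24 h; after fixation they are imaged at 20x and pit metrics are extracted.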
Test [18] in a line: qHTS assay to identify small molecule HDAC inhibitors (AID 1259364). The gist of the method: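 Wild-type HCT-116 cells, plated overnight at 37 C, exposed to compounds 2 hr at 37 C; luminogenic HDAC-Glo substrate then added 30 min at room temperature. Luminescence reports relative endogenous class I/II HDAC activity.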
A short description of test [19]: qHTS assay to identify small molecule HDAC inhibitors - cell viability counter screen (AID 1259365). The gist of the method: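 To flag cytotoxic hits, 1,500 wild-type HCT-116 cells per well, plated the day before, receive test compounds for 2hr at 37 C before CellTiter-Glo reagent and a luminescence read.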
Test [20] deals with Androgen receptor (Homo sapiens) (UniProt P10275). In words: qHTS assay to identify small molecule antagonists of the androgen receptor (AR) signaling pathway using the MDA cell line in the presence of 0.5 nM R1881 (AID 1259243). Further: nearly all actives have a fitted effect of over 50% in size. Further: potency means the concentration at half of the fitted maximal effect. The gist of the method: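 MDA-kb2 cells (MMTV-luciferase, responsive to AR and GR) at 3,000/well, rested 5 h at 37C, 0% CO2, then given compounds plus 0.5 nM R1881 (final) for 16 hr. Luciferase read with ONE-Glo after 30 min at room temperature.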
Androgen receptor (Homo sapiens), sequence (P10275 whole entry, looked up): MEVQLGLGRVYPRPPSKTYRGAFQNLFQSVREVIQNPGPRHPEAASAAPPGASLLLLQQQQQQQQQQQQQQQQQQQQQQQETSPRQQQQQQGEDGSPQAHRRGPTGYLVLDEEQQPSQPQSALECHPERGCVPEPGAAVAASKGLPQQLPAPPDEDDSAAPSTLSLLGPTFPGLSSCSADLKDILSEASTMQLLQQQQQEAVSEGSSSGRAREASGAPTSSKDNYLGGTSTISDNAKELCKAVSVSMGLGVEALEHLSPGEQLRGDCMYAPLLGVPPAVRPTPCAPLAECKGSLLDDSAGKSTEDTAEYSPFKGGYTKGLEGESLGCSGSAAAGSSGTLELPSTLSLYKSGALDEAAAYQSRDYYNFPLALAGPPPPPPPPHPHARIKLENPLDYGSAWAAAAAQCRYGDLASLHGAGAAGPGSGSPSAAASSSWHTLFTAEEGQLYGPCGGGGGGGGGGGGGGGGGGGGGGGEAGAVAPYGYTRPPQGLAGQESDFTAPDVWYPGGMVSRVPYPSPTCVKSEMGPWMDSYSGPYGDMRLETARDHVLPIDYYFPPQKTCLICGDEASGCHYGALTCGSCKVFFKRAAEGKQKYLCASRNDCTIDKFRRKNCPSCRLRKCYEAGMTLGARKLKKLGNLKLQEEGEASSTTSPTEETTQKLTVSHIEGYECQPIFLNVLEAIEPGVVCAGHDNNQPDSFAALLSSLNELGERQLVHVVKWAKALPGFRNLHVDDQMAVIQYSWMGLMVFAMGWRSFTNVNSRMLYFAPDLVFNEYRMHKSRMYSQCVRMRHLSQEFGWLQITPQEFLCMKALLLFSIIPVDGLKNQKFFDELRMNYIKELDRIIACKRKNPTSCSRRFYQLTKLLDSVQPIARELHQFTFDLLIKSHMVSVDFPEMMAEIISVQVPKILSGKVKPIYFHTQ

On to `CC(O)CCCCn1c(=O)c2c(ncn2C)n(C)c1=O` (configuration not stated), for which the Potency result in [1], in [2], in [3], in [4], in [5] and in test [6] was “inactive” in each case. The Potency entry in [7], in test [11], in test [12], in [13], in test [17] and in [18] was “inactive” in each case. Also, the call in test [8], in test [9], in test [10], in [14], in test [15] and in test [16] was inactive. Also, the compound was called inactive in test [19].
Turning to `CC(=O)O[C@@H]1CC2C3CCc4cc(OC(=O)c5ccccc5)ccc4C3CCC2(C)[C@H]1OC(C)=O` (some centres not stated), the Potency entry in test [1], in test [2], in test [3], in test [4], in test [5] and in [6] was “inactive” each time. For the same compound, the Potency result in test [7], in test [11], in [12], in test [13] and in [18] was “inactive” each time. The compound was classed as inactive in test [8], in test [9], in [10], in test [14], in test [15] and in test [16]. For the same compound, in test [19], the outcome was inactive. The Potency in [20] is 10.6 µM (active).
Regarding `O=C(O)Cc1ccccc1Oc1ccc(Cl)cc1Cl`, the Potency result in [1], in test [2], in test [3], in test [4], in [5] and in [6] was “inactive” each time. The Potency entry in test [7], in test [11], in [12], in test [13], in [17] and in [18] was “inactive” each time. Besides, the compound was called inactive in [8], in test [9], in test [10], in test [14], in test [15] and in test [16].
`CCN1CCN(C(=O)N[C@@H](C(=O)N[C@@H]2C(=O)N3C(C(=O)O)=C(CSc4nnnn4C)CS[C@H]23)c2ccc(O)cc2)C(=O)C1=O`: the Potency entry in test [1], in [2], in [3], in [4], in [5] and in test [6] was “inactive” each time. Further, the Potency result in [7], in test [11], in [12], in test [13], in test [17] and in [18] was “inactive” in each case. For the same compound, the call in test [8], in test [9], in test [10], in test [14], in test [15] and in [16] was inactive. For the same compound, in [19], the call was inactive.
`COC(=O)c1cc(Cl)c(NC(C)=O)cc1OC`: the Potency entry in test [1], in [2], in [3], in test [4], in [5] and in test [6] was “inactive” in each case. Also, the Potency entry in [7], in test [11], in test [12], in test [13], in test [20] and in test [18] was “inactive” throughout. Also, the outcome in [8], in test [9], in [10], in test [14], in test [15] and in [19] was inactive.
Regarding `CN(C)c1cc(NC(=O)CNC(C)(C)C)c(O)c2c1C[C@H]1C[C@H]3[C@H](N(C)C)C(=O)C(C(N)=O)=C(O)[C@@]3(O)C(=O)C1=C2O`, the Potency entry in test [1], in test [2], in test [3], in test [4], in test [5] and in test [6] was “inactive” throughout. The Potency entry in test [7], in test [11], in test [12], in test [13], in [20] and in [17] was “inactive” each time. The Potency result in test [18] is “inactive”. For the same compound, the result in test [8], in test [9], in [10], in [14], in test [15] and in [16] was inactive. The result in test [19] was inactive.
Take `NS(=O)(=O)c1cc2c(cc1C(F)(F)F)NCNS2(=O)=O`: the Potency entry in test [1], in test [2], in test [3], in test [4], in test [5] and in test [6] was “inactive” each time. Further, the Potency entry in test [7], in [11], in test [12], in test [13], in test [17] and in [18] was “inactive” each time. Further, the compound was classed as inactive in test [8], in test [9], in test [10], in test [14], in [15] and in test [16]. The result in test [19] was inactive.
On to `CCCCC(CC)CCC(CC(C)C)OS(=O)(=O)O` (configuration not stated), for which the Potency entry in [1], in [2], in test [3], in test [4], in [5] and in test [6] was “inactive” each time. Moreover, the Potency result in [7], in test [11], in test [12], in test [13], in test [17] and in test [18] was “inactive” in each case. The call in [8], in test [9], in test [10], in [14], in test [15] and in test [16] was inactive. Besides, the result in [19] was inactive.
`CC(=O)/C=C/C=C1/C2CCC(C2)C1(C)C` (configuration not stated): the Potency entry in [1], in [2], in test [3], in test [4], in test [5] and in test [6] was “inactive” each time. Moreover, the Potency entry in test [7], in [11], in [12], in test [13] and in [20] was “inactive” throughout. Besides, the compound was classed as inactive in [8], in test [9], in test [10], in [14], in test [15] and in test [16]. Besides, the result in [19] was inactive.
Consider `COC(=O)c1ccc(NC(C)=O)cc1OC`, for which the Potency entry in [1], in [2], in test [3], in [4], in test [5] and in test [6] was “inactive” each time. In addition, the Potency result in test [7], in test [11], in test [12], in test [13] and in [20] was “inactive” throughout. Also, the outcome in test [8], in test [9], in test [10], in test [14], in test [15] and in [16] was inactive. Besides, in [19], the outcome was inactive.
In the case of `CCCCCCCCC1CO1` (configuration not stated), the Potency entry in test [1], in test [2], in test [3], in test [4], in [5] and in test [6] was “inactive” throughout. For the same compound, the Potency entry in [7], in [11], in test [12], in test [13] and in test [20] was “inactive” throughout. Besides, the result in [8], in [9], in [10], in test [14], in test [15] and in [19] was inactive.
For `CCN1CCN(C(=O)N[C@@H](C(=O)N[C@@H]2C(=O)N3[C@@H]2SC(C)(C)[C@H]3C(=O)O)c2ccccc2)C(=O)C1=O`, the Potency entry in test [1], in test [2], in [3], in test [4], in test [5] and in test [6] was “inactive” each time. In addition, the Potency entry in test [7], in [11], in test [12], in test [13], in test [17] and in test [18] was “inactive” each time. Also, the compound was classed as inactive in [8], in test [9], in test [10], in [14], in [15] and in test [16].
